Source: PubChem BioAssay
Unmarked numbers belong to inactive results. For some assays here: Measured potencies and affinities stand elsewhere. Calls of active or inactive are those of the source. Unless noted, the rule behind the calls is not given here.

How the values were obtained:
[1] = antimalarial activity against Dd2 strain (AID 2302;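 active = growth inhibition above 50% at the single 2 µM test dose, taken to imply half-maximal potency below 2 µM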;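 note: 0% = DMSO untreated growth and 100% = chloroquine plus artemisinin killed control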); conditions: P. falciparum Dd2 in RBCs, LDH growth readout, 72 h; at 2 µM; hits give high values
[2] = human hepatoma cell viability loss – ATP luminescence, cytotoxicity control for P. falciparum antimalarial project, primary screen (AID 2303;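 active = inhibition above 50%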;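 note: 0% = DMSO wells and 100% = digitonin-killed cells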); conditions: HepG2 viability, 24-48 h, at 10 µM, hits give high values
[3] = target: L-lactate dehydrogenase (Plasmodium falciparum (isolate CDC / Honduras)) (UniProt Q27743); experiment: PfLDH activity inhibition – cell lysate, 3D7 strain, counter-screen for P. falciparum growth inhibition project (AID 2304);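 note: 0% = vehicle and 100% = reference inhibitor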; conditions: P. falciparum 3D7 crude extract, LDH APAD/NBT absorbance; at 2 µM; hits give high values
[4] = inhibition of 3D7 malaria parasite growth – strain 3D7 (AID 2306);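 note: 0% = DMSO wells and 100% = chloroquine plus artemisinin control wells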; conditions: P. falciparum 3D7 erythrocytic growth, LDH absorbance, 72 h; at 2 µM; hits give high values
[5] = target: Calcium-dependent protein kinase 1 (Plasmodium falciparum (isolate 3D7)) (UniProt P62344); experiment: PfCDPK1 kinase inhibitors, biochemical, TCAMS library (AID 1159585; cut-off not given, nearly all actives have IC50 up to about 0.98 µM;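 note: inhibitors leave more ATP so luminescence rises with inhibition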); conditions: recombinant PfCDPK1, Kinase-Glo ATP depletion luminescence
[6] = target: Plasmodium falciparum protein kinase 6 (PK6, PF3D7_1337100) (UniProt Q8IDW1); experiment: PfPK6 kinase inhibitors, biochemical, TCAMS library (AID 1159586); conditions: recombinant PfPK6, Kinase-Glo ATP depletion luminescence
[7] = target: Protein kinase 7 (PK7), Plasmodium falciparum 3D7 (PF3D7_0213400) (UniProt Q7YTF7); experiment: inhibition of Plasmodium PK7 catalytic activity – biochemical, TCAMS antimalarial set, Kinase-Glo luminescence (AID 1159587); conditions: recombinant PfPK7, Kinase-Glo ATP depletion luminescence
[8] = target: Calcium-dependent protein kinase 4 (Plasmodium falciparum (isolate 3D7)) (UniProt Q8IBS5); experiment: PfCDPK4 kinase inhibitors, biochemical, TCAMS library (AID 1159588; cut-off not given, nearly all actives have IC50 up to about 0.91 µM); conditions: recombinant PfCDPK4, Kinase-Glo ATP depletion luminescence
Calcium-dependent protein kinase 4 (Plasmodium falciparum (isolate 3D7)), sequence (Q8IBS5 whole entry, looked up): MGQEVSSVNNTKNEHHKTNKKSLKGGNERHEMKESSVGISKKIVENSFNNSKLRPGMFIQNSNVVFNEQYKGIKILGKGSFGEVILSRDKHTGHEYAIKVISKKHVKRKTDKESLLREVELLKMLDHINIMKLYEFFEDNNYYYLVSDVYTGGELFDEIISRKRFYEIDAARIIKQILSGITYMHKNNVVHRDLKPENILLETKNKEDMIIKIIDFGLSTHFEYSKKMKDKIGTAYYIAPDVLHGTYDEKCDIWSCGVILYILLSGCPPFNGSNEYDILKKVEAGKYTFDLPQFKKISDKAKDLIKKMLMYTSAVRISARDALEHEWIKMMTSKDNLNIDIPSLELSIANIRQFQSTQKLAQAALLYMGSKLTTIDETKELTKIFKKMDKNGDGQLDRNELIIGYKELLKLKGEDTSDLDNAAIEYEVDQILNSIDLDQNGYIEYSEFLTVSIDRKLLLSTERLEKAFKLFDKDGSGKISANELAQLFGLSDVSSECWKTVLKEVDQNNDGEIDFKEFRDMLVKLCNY

Plasmodium falciparum protein kinase 6 (PK6, PF3D7_1337100), sequence (Q8IDW1 1-305): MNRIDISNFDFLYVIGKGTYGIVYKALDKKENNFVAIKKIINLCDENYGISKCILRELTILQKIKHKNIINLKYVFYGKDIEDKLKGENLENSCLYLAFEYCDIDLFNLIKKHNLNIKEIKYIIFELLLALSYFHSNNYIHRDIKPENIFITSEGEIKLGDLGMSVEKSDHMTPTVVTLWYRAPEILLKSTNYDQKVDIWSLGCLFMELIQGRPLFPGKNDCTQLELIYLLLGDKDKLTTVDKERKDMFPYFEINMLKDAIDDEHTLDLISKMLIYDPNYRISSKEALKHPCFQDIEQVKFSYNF
Protein kinase 7 (PK7), Plasmodium falciparum 3D7 (PF3D7_0213400), sequence (Q7YTF7 1-343): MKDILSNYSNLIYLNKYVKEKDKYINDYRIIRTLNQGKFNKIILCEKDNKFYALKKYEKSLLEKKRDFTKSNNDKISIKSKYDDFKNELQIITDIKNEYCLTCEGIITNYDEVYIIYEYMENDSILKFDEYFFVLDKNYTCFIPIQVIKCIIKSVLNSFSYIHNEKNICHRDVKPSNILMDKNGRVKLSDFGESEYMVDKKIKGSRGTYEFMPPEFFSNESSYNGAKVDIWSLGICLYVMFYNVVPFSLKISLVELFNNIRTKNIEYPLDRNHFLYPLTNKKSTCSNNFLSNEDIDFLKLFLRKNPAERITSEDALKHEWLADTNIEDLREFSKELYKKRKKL
Calcium-dependent protein kinase 1 (Plasmodium falciparum (isolate 3D7)), sequence (P62344 whole entry, looked up): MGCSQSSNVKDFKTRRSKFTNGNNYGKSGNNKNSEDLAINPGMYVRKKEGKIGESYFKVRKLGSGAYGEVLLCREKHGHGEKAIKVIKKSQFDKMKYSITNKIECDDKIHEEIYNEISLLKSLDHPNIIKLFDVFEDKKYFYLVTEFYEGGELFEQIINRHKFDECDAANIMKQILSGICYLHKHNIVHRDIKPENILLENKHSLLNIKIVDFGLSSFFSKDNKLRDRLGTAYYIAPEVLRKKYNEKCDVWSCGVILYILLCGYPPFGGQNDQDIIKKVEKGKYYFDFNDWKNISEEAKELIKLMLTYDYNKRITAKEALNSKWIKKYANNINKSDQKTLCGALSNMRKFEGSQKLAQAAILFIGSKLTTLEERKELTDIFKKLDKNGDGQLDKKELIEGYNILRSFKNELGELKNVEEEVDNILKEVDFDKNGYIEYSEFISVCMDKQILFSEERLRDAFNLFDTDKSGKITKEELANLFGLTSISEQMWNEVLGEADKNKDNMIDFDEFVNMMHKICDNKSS
L-lactate dehydrogenase (Plasmodium falciparum (isolate CDC / Honduras)), sequence (Q27743 whole entry, looked up): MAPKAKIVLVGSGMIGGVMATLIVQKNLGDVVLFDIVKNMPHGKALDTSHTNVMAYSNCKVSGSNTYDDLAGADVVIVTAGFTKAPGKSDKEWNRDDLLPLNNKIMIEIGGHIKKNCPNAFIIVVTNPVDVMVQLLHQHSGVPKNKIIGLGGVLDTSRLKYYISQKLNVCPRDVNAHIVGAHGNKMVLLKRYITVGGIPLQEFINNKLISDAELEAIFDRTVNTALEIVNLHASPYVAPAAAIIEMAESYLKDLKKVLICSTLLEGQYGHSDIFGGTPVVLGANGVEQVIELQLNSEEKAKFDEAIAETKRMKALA

Row | SMILES | growth inhibition [1] | inhibition [2] | inhibition [3] | growth inhibition [4] | outcome [5] | outcome [6] | outcome [7] | outcome [8]
1 | CCc1c(CCNCCCCCCNCCc2ccc(OC)c(OC)c2CC)ccc(OC)c1OC | 1% | 58% (active) | 0% | 100% (active) | inactive | inactive | inactive | inactive
2 | CCc1cn(C)c2c(N3CCCC3=O)cc(C(=O)N[C@@H](Cc3ccccc3)[C@H](O)CNC(C)(C)c3cccc(C(F)(F)F)c3)cc12 | 97% (active) | 22% | 0% | 97% (active) | inactive | inactive | inactive | inactive
3 | COc1ccc(-c2ccc(NC(=O)c3ccc(F)cc3)cc2)cc1CN1CCCN(C)CC1 | 35% | 29% | -2% | 98% (active) | inactive | inactive | inactive | inactive
4 | O=C(Nc1ccccc1)Nc1cccc(-c2cccc(-c3nc4ccc(F)cc4[nH]3)c2)c1 | 41% | 38% | 4% | 99% (active) | inactive | inactive | inactive | inactive
5 | O=c1[nH]nc(-c2ccc(N3CCCC3)c([N+](=O)[O-])c2)c2ccccc12 | 39% | 2% | -6% | 100% (active) | inactive | inactive | inactive | inactive
6 | COc1ccc(-c2cc(Nc3nc(-c4cccc(Cl)c4)nc4ccccc34)ccn2)cc1 | 17% | 3% | -2% | 100% (active) | inactive | inactive | inactive | inactive
7 | O=C(Nc1ccc(F)cc1)NC1CCN(c2ccnc3ccccc23)C1 (stereo unspecified) | 2% | 9% | -2% | 92% (active) | inactive | inactive | inactive | inactive
8 | COc1ccc2c(NN=Cc3ccc(OC)c4ccccc34)cc(C)nc2c1 | 99% (active) | 3% | -4% | 101% (active) | inactive | inactive | inactive | inactive
9 | CC(C(=O)Nc1ccc(Br)cc1Br)N1CCN(C(=O)c2ccco2)CC1 (stereo unspecified) | 84% (active) | 3% | -3% | 91% (active) | inactive | inactive | inactive | inactive
10 | Cc1cccc2[nH]c(-c3cccc(-c4cccc(CN5CCCC5CN)c4)c3)nc12 (stereo unspecified) | 72% (active) | 15% | 6% | 101% (active) | inactive | inactive | inactive | inactive
11 | COc1cc2nc(NCc3ccc(S(N)(=O)=O)cc3)nc(Nc3ccc(Oc4ccccc4)cc3)c2cc1OC | 100% (active) | 14% | -3% | 101% (active) | inactive | inactive | inactive | inactive
12 | Cc1cccc(C(=O)Nc2ccnc(N3CCC(N(C)Cc4cccc(C#N)c4)CC3)c2)c1 | 52% (active) | 5% | -2% | 101% (active) | inactive | inactive | inactive | inactive
13 | O=C(/C=C/c1ccc(Cl)c(Cl)c1)NCCCCCN1CC[C@H](NC(=O)c2sc3ccccc3c2Cl)C1 | 3% | 26% | -2% | 97% (active) | inactive | inactive | inactive | inactive
14 | Cn1ncc2ccc(Nc3nccc(-c4ccc5c(c4)c(N)nn5C)n3)cc21 | 96% (active) | 48% | -2% | 99% (active) | inactive | inactive | inactive | inactive
15 | COc1ccc(-c2nc(NC(=O)CSc3ccccc3)sc2C)cc1 | 31% | 6% | 2% | 94% (active) | inactive | inactive | inactive | inactive
16 | CC(Nc1ccc2c(c1)CCC2)C(=O)Nc1cc(C(F)(F)F)ccc1N1CCOCC1 (stereo unspecified) | 100% (active) | -3% | -1% | 100% (active) | inactive | inactive | inactive | inactive
17 | CC(C)(C)NCC(O)COc1ccc(Cl)cc1C1=NNC(=O)CC1 (stereo unspecified) | -1% | 6% | -2% | 96% (active) | inactive | inactive | inactive | inactive
18 | Fc1ccc2nc(-c3cccc(-c4ccc(CNCCc5ccncc5)cc4)c3)[nH]c2c1 | 100% (active) | 44% | 4% | 99% (active) | inactive | inactive | inactive | inactive
19 | COc1ccccc1C1CCN(C2CCC(NC(=O)c3ccc4nc(-c5ccc(C)cc5)[nH]c4c3)CC2)CC1 (stereo unspecified) | 100% (active) | 100% (active) | 4% | 101% (active) | inactive | inactive | inactive | inactive

Row | SMILES | growth inhibition [1] | inhibition [2] | inhibition [3] | growth inhibition [4] | outcome [5] | outcome [6] | outcome [7] | outcome [8]
20 | CN(C)C(=O)c1ccc(CN(Cc2ccc3c(c2)OCCO3)Cc2ccc3c(c2)OCO3)cc1 | 95% (active) | -10% | 3% | 89% (active) | inactive | inactive | inactive | inactive
21 | COc1ccc(NC(=O)Nc2cccc(-c3ccncc3)c2)cc1N1CCN(C)CC1 | 57% (active) | 9% | 5% | 98% (active) | inactive | inactive | inactive | inactive
22 | N#Cc1ccc(CNCCCCCCCNCc2ccc(-c3ccccc3)cc2)cc1 | 10% | 19% | 3% | 87% (active) | inactive | inactive | inactive | inactive
23 | CC(C)NCc1cccc(-c2cccc(-c3nc4ccc(F)cc4[nH]3)c2)c1 | 85% (active) | 20% | 2% | 101% (active) | inactive | inactive | inactive | inactive
24 | CS(=O)(=O)CCNCc1cccc(-c2cc3c(Nc4ccc(OCc5ccccc5)cc4)ncnc3cn2)c1 | 26% | 3% | 2% | 101% (active) | inactive | inactive | inactive | inactive
25 | COc1ccc(O)cc1Cc1cnc2nc(N)nc(N)c2c1C | 97% (active) | 67% (active) | -2% | 92% (active) | inactive | inactive | inactive | inactive
26 | CN(C)c1ccc(C=C2SC(=N)N(c3nccs3)C2=O)cc1 | 50% (active) | 38% | 2% | 97% (active) | inactive | inactive | inactive | inactive
27 | CCN(CC)CCN(Cc1ccc(-c2ccc(Cl)cc2)cc1)C(=O)Cn1cc(CN(C)C)c(=O)nc1SCc1ccc(F)cc1 | 99% (active) | 49% | 1% | 99% (active) | inactive | inactive | inactive | inactive
28 | COc1ccc2ncc(Cl)c(CCN3CC[C@@H](CNCc4cc5c(cn4)OCS5)C3)c2n1 | 31% | 22% | 3% | 99% (active) | inactive | inactive | inactive | inactive
29 | Nc1nc(N)c2c(ccc3c2ccn3Cc2ccc(OCc3ccccc3)cc2)n1 | 1% | 5% | -2% | 98% (active) | inactive | inactive | inactive | inactive
30 | O[C@@H](c1cccc(OCc2ccccc2)c1)[C@@H]1CN(CCc2ccccc2)CC[C@@]1(O)c1ccccc1 | 98% (active) | 7% | -4% | 98% (active) | inactive | inactive | inactive | inactive
31 | OCC1CCN(Cc2cccc(-c3ccc(-c4nc5ccc(F)cc5[nH]4)cc3)c2)CC1 | 86% (active) | 11% | 4% | 101% (active) | inactive | inactive | inactive | inactive
32 | COc1ccc(Cl)cc1N1CCN(CCCNC(=O)c2ccc(-c3nc4cc(Cl)c(Cl)cc4[nH]3)c(C)c2)CC1 | -1% | 4% | 2% | 101% (active) | inactive | inactive | inactive | inactive
33 | COC(=O)C(Cc1ccccc1)NC(=O)NC1CCN(c2ccnc(Nc3ccc(F)cc3)n2)C1 (stereo unspecified) | 14% | 0% | -3% | 90% (active) | inactive | inactive | inactive | inactive
34 | CN1CCN(CC(=O)Nc2ccc(-c3ccc(-c4nc5ccccc5[nH]4)s3)cc2)CC1 | 49% | 12% | -1% | 101% (active) | inactive | inactive | inactive | inactive
35 | O=C(Nc1ccc(-c2cccc(-c3nc4ccc(F)cc4[nH]3)c2)cc1)c1ccncc1 | 18% | 58% (active) | -5% | 96% (active) | inactive | inactive | inactive | inactive
36 | COc1cccc(OC2CCN(C(=O)c3cc(C(C)(C)C)nn3Cc3ccccc3)CC2)c1 | 98% (active) | 3% | 3% | 102% (active) | inactive | inactive | inactive | inactive
37 | O=C(/C=C/c1ccc(Cl)c(Cl)c1)NCCCCCN1CCC(NC(=O)Nc2ccc(F)cc2F)CC1 | 23% | 14% | 2% | 102% (active) | inactive | inactive | inactive | inactive
